Assay outcomes from PubChem.
Shown are actives, neighbours in structure and some others; about 1.1% of the full set was active somewhere.
LDHA block = inhibitors of human lactate dehydrogenase A. 0.15% of 480,000 active. activity change, % (values are at about 110 or 230 µM). purified LDHA, NADH/diaphorase-resazurin fluorescence; hits give low values. P00338; in the data active = activity change below about -30%; inconclusive = mostly about -25% to -30%;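 also: plate controls were DMSO wells for no effect and wells without enzyme for full effect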
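Human LDH5 at 2 nM final in Tris HCl pH 7.4 with 0.06 mM NADH and 0.2 mM pyruvate, reacted 5 minutes at room temperature. Remaining NADH coupled via diaphorase/resazurin; resorufin fluorescence read at 0 and 20 minutes, normalized to enzyme-free and DMSO wells.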
PTHR1 agonist = PTHR1 (human) receptor agonism | Q03431 | HEK293 GP2 PTHR1 cells, GloSensor cAMP luminescence, 1 h | Potency, µM (top dose mostly 115 µM), for the others: at the top dose activation, hits mostly activators | 0.075% of 410,000 active; also: potency is read from the fitted curve at half-maximal effect; nearly all actives have a fitted effect of over 55% in size
Target sequence (Q03431 whole entry, looked up): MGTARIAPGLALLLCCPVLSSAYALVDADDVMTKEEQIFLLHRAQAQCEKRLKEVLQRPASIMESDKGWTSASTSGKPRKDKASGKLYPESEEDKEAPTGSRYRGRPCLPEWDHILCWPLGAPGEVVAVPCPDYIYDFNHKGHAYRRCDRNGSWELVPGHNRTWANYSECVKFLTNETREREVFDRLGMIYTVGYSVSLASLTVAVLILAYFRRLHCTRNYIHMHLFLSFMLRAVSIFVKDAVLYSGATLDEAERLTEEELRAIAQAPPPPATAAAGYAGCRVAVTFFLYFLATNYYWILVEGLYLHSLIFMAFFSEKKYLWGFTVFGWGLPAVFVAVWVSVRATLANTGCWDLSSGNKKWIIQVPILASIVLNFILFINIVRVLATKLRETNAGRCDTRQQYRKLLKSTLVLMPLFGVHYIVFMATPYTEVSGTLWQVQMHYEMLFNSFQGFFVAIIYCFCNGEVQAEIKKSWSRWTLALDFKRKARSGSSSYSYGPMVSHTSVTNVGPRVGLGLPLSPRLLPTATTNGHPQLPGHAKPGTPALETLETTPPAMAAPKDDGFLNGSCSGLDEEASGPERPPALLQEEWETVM
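HEK-293-derived GP2 cells expressing PTHR1 and a GloSensor cAMP reporter, 3,000/well, plated overnight, given luciferin plus IBMX (each 0.5 mM as added) for 1 h at 37 °C, then compound for 1 h at 37 °C. Luminescence was read after 15 min at room temperature.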
RGS4 inhibitor = inhibitors of human regulator of G protein signaling 4 | Transcreener GDP fluorescence polarization, RGS4-accelerated GTP hydrolysis | AID 504845 | P49798 | Potency, µM (doses to about 114 µM), for the others: at the highest dose activity change, negative = inhibition, actives largely listed as inhibitors | 0.039% of 390,000 active; also: potency is read from the fitted curve at half-maximal effect; % is scaled to controls: 0 for no effect and ±100 for the full control effect; nearly all actives have a fitted effect of over 75% in size
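MLSMR compounds (23 nl, pin-transferred) preincubated 10 min at room temperature with a 500nM (2x) first reagent, then RGS4 at 900nM (2x) plus Transcreener GDP mix added; fluorescence polarization (620/688 nm) read before and after 90 min at 30 °C.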
BRCA1 expr up = increases BRCA1 expression; MCF7-BRCA1-FFLuc reporter, luminescence, 48 h; response scale: scaled: vehicle 0%, 10 µM genistein 100%; Potency, µM (titrated, usually from 46.1 µM), for the others: top-dose activation, most hits filed as activators; AID 624202; 1.1% of 380,000 active; also: potency is read from the fitted curve at half-maximal effect; nearly all actives have a fitted effect of over 80% in size
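Luminescence from a BRCA1-driven firefly luciferase in MCF7 cells was read after 48 h compound exposure at 37 C. Data normalized against DMSO and a 10microM genistein activation control, then curve-fitted across the titration.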
p53 reactivation = mutant p53 re-activation in reporter cells. Potency, µM (series often up to 92.2 µM), for the others: at the top dose activity change, positive = activation, usual class: activators. AID 504706. 0.063% of 320,000 active. H1299 p53-A138V BP100-luciferase reporter, luminescence, 24 h; also: potency is read from the fitted curve at half-maximal effect; % of control where 0% means no effect; nearly all actives have a fitted effect of over 45% in size
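p53-null H1299 cells stably carrying temperature-sensitive p53-A138V and a BP100-luciferase reporter were pinned with compounds (4-point, 1:5 series) and held 24 hrs at 37 deg C. Luminescence was read 10 min after detection reagent.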
Active calls of the source: *; i = inactive; ? = inconclusive; / = not tested or not shown; [ ] = remark or other dose. Unless noted, calls follow the shape of the dose curve; as a rule, active = well fitted curve in the direction sought with a large enough effect; inconclusive = small, poorly fitted or top-dose-only effect, or another doubt; inactive = no such curve, though single readings can be large; an effect the other way counts as inactive or inconclusive.

SMILES	LDHA block	PTHR1 agonist	RGS4 inhibitor	BRCA1 expr up	p53 reactivation
Cc1ccnc(SCC(=O)N2CCc3ccccc32)n1	-1.3	-13.7%	-6.9%	10µM*	?
CCC1CCc2c(sc(NC(=O)COCC(=O)O)c2C(=O)NCc2ccc(C)cc2)C1 (configuration not stated)	-20.8	/	/	/	/
CCCc1cc(C(=O)Nc2cccnc2Cl)no1	-11.8	i	6.8%	0.0%	15.3%
CC(C)Oc1cccc(C(=O)NC(=S)Nc2ccccc2)c1	-3.1	-24.5%	-40.6%	12.6µM*	?
Cn1nnc2cc(C(=O)Nc3ccccc3)ccc21	0.8	i	13.1%	7.08µM*	4.7%
O=C1ON=C(c2ccccc2)/C1=C/c1ccc(OS(=O)(=O)c2ccccc2)cc1	-38.6*	i	?	58.8%	14.2%
Cc1cccc(CC(=O)N2CC(=O)Nc3ccc(Br)cc3C2c2ccccc2)c1 (configuration not stated)	-7.6	/	/	/	/
O=c1oc2ccccc2cc1-c1csc(Nc2ccccc2Cl)n1	-1.3	/	/	/	/
O=C(CSc1nnc(NC(=O)c2ccccc2F)s1)NCC1CCCO1 (configuration not stated)	-1.1	-8.5%	-24.2%	12.6µM*	?
Cn1cc(CCNC(=O)c2ccc3nc(Cc4ccccc4F)oc3c2)cn1	-0.1	-31.1%	11.3%	2.51µM*	?
Fc1ccc(COc2ccc(-c3nnco3)cc2)c(Cl)c1	2.3	-29.1%	-5.6%	8.91µM*	-3.1%
CCCn1ncc2c(Nc3ccc(C)c(C)c3)ncnc21	-2.8	-21.0%	-30.2%	8.91µM*	18.7%
O=C(Nc1cccc(Cl)c1)OCc1cncs1	-4.3	-31.6%	-35.4%	32.0%	2.3%
Cc1cccc(C)c1OCc1cc(C(=O)N2CC3C[C@@H]4CC2C[C@H](C3)C4)no1	0.8	-45.2%	-17.6%	?	-18.9%
O=C(NOCc1ccccc1)OCc1ccccc1	-3.7	-15.6%	-18.4%	11.2µM*	/
CC(C)NC(=O)c1[nH]nc2c1CCc1ccccc1-2	2.1	i	-0.1%	2µM*	14.0%
O=C1N=C(N2CCOCC2)S/C1=C\c1ccncc1	1.5	-3.2%	16.5%	78.7%	-1.3%
COc1ccc(C(=O)Nc2ccccc2C(=O)Nc2cccc(C)n2)cc1	-0.4	-17.9%	-40.9%	57.6%	/
C/C(=N\Nc1cc(N2CCOCC2)ncn1)c1ccccc1	-8.0	-12.9%	11.0%	1.78µM*	7.1%
CN1CCN(C(=O)C2CCCN(S(=O)(=O)c3ccc(Cl)cc3)C2)CC1 (configuration not stated)	-33.0*	-62.5%	7.3%	-5.9%	-12.5%
CSc1ccccc1NC(=O)CN(C)C(C)C(=O)NCc1ccc2c(c1)OCO2 (configuration not stated)	-46.6*	-37.1%	7.4%	-0.5%	1.5%
CC(O)CNc1nc2c(c(=O)n(Cc3ccccc3Cl)c(=O)n2C)n1C (configuration not stated)	2.0	/	/	/	/
Cc1cc(C)cc(NC(=S)NCCO)c1	1.4	/	/	/	/
COc1ccc2cc(C(=O)NCCCN(C)C)[nH]c2c1	-2.4	/	/	/	/
CC(C(=O)NCc1ccco1)N1CCN(CC(=O)NC2CC2)CC1 (configuration not stated)	-4.2	/	/	/	/
SMILES	LDHA block	PTHR1 agonist	RGS4 inhibitor	BRCA1 expr up	p53 reactivation
CCc1ccc(-c2c(C)sc(N)c2C#N)cc1	-4.0	/	/	/	/
CCN(CC)c1ccc(NS(=O)(=O)c2ccc(C)c(C)c2)cc1	-23.3	/	/	/	/
COc1ccc2nc(/N=C(\N)NC(=O)C(C)(C)C)nc(C)c2c1	-3.6	-3.3%[57.5 µM]	27.6%	11.2µM*	?
C(=C\c1ccccc1)/C=N/Nc1nc2ccccc2[nH]1	-8.8	-0.3%	10.1%[11.4 µM]	?	8.91µM*
O=C(CSc1nc2ccccc2[nH]1)c1c[nH]c2ccccc12	-10.6	-22.8%	-21.9%	30.3%	-1.4%
CCCCNC(=O)C(C#N)c1nc2ccccc2nc1N1CCN(c2ccc(F)cc2)CC1 (configuration not stated)	-1.0	/	/	/	/
CC(C)(C)c1ccc(OCCOc2ccccc2/C=C(/C#N)C(N)=O)cc1	3.8	/	/	/	/
CCCc1nc2c3ccccc3ccn2c1Cc1ccccc1	-4.1	-12.0%	/	11.2µM*	/
NC(=O)c1sc2nc(-c3ccco3)ccc2c1N	5.0	i	-50.9%	2.51µM*	?
COCCn1c(C)cc(C(=O)COC(=O)c2cccnc2SC)c1C	1.8	i	-38.9%	8.91µM*	/
CCc1ccc(NC(=O)CSc2ccc(-c3ccccn3)nn2)cc1	-3.0	-24.7%	27.6%	-35.3%	8.6%
Cc1cc(/C=N/NC(=O)c2ccoc2C)cc(C)c1O	-2.2	-28.0%	/	7.94µM*	/
CCOC(=O)N/N=C\C=C\c1ccc2c(c1)OCO2	2.6	-8.4%	-9.5%	4.47µM*	?
O=C1/C(=C/N(C(=O)c2ccco2)c2ccc(Br)cc2)Sc2ccccc21	-2.6	-23.5%	?	-19.9%	?
CCOC(=O)CNC(=O)c1ccc(SCC)cc1	-4.8	15.3%	-0.8%	12.6µM*	10.8%
Cc1ccc(Nc2nc(C)cs2)cc1	-7.0	-15.1%	-18.7%	2.51µM*	5.2%
COc1cc(CNC(=O)C2CC2)ccc1OCc1ccccc1	-10.2	-7.6%	21.7%	12.6µM*	14.3%
COc1ccc2[nH]c(C(=O)Nc3ccc(C)c(F)c3)cc2c1	-6.6	-4.2%	-5.3%	3.55µM*	3.8%
COC(=O)/C(=C\C(=O)c1ccccc1)Nc1cccc(C(F)(F)F)c1	4.7	-47.8%	-4.0%	10µM*	28.2µM*
O=C(Nc1ccc(Cl)cc1)OCc1cncs1	-0.4	-23.0%	-2.7%	11.2µM*	?
Cc1ccccc1NC(=O)CSc1nc2ccc(NC(=O)c3cccs3)cc2s1	-1.8	i	-19.1%	8.6%	/
Cc1ccc(NC(=O)CN2CCN(c3ccc(C(F)(F)F)cn3)CC2)c(F)c1	4.9	/	/	/	/
COC(=O)Cc1c(OC)ccn(CCc2c[nH]c3ccccc23)c1=O	-2.0	-10.9%	-7.1%	2.24µM*	?
COc1ccc(C(=S)NC2CCCCC2)cc1	-5.9	i	?	?	?
Cc1cccc(Cn2c(SCc3ccccc3)nc3c2c(=O)[nH]c(=O)n3C)c1	-9.6	/	/	/	/
CCCn1c(C)cc(C(=O)COC(=O)Cn2cnc3c2c(=O)n(C)c(=O)n3C)c1C	-7.6	/	/	/	/
O=C(Cn1c(SCC(=O)Nc2ccc(F)cc2)nc2ccccc21)NCc1ccccc1Cl	-32.4*	-8.6%	-10.9%	/	/
CCCc1cc(C(=O)Nc2cc(C)ccc2O)no1	-3.8	-9.2%	-9.7%	2.82µM*	?
